# Source: PubChem BioAssay (National Center for Advancing Translational Sciences (NCATS))
# RORg inh: blocks mouse ROR gamma transcriptional activity | AID 2551 | Potency, µM (series often up to 53.6 µM), for inactives: at the highest dose activity change, negative = inhibition, usual class: inhibitors | 310,000 compounds, 5.4% hits | Drosophila S2 Gal4-RORgamma UAS-luciferase reporter, 20 h; further: nearly all actives have a fitted effect of over 60% in size
#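 Read-out: Photinus luciferase luminescence; inhibitors lower reporter signal. Insect Schneider cells with Gal4-ROR gamma fusion under metallothionein promoter, UAS reporter; 700 uM final copper sulfate induction, 20 hr, ambient temperature.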
# DT40 TDP1 no CPT: qHTS for Inhibitors of human tyrosyl-DNA phosphodiesterase 1 (TDP1): qHTS in cells in absence of CPT | DT40 Tdp1-/- hTDP1 cells, no CPT, ATP luminescence, 48 h | Potency, µM (highest dose often 46.2 µM), for the others: top-dose activity change, negative = growth inhibition, actives largely listed as inhibitors | AID 686978, 2013 | 420,000 compounds, 15% hits; further: nearly all actives have a fitted effect of over 55% in size
#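 Compound effects on proliferation are scored in DT40 Tdp1-/-;hTDP1 cells in the absence of CPT. ATP levels (CellTiter-Glo luminescence) are recorded after a ≥48 hr, 37 °C incubation.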
# TDP1 cell CPT: growth inhibition of DT40 Tdp1-/-;hTDP1 cells with camptothecin (screen for TDP1 inhibitors); chicken DT40 Tdp1-/-;hTDP1 cells + 20 nM CPT, ATP luminescence, 48 h; Potency, µM (doses to about 46.2 µM), without a hit: at the highest dose activity change, negative = growth inhibition, hits mostly inhibitors; 420,000 compounds, 12% hits; AID 686979; further: nearly all actives have a fitted effect of over 55% in size
#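 Chicken DT40 Tdp1-/- cells complemented with human TDP1, 400 cells/well, exposed to compounds plus 20 nM camptothecin for at least 48 h at 37 C; viability read as ATP content by CellTiter-Glo luminescence.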
# Gal4-VP16 FLuc: Gal4-VP16 reporter inhibition counter-screen. Drosophila S2 Gal4-VP16 UAS-luciferase, luminescence, 20 h. 310,000 compounds, 3.5% hits. Potency, µM (top dose mostly 53.6 µM), for the others: at the top dose activity, negative = inhibition, usual class: inhibitors;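 further: Gal4-VP16 expression switched on by copper sulfate through the metallothionein promoter; nearly all actives have a fitted effect of over 50% in size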
# TDP1 inh: inhibitors of human tyrosyl-DNA phosphodiesterase TDP1; Q9NUW8; recombinant TDP1, AlphaScreen DNA substrate cleavage; Potency, µM (series often up to 130 µM), inactives show top-dose activity change, negative = inhibition, actives largely listed as inhibitors; 350,000 compounds, 0.28% hits; AID 485290; further: nearly all actives have a fitted effect of over 40% in size
# Target sequence (Q9NUW8 whole entry, looked up): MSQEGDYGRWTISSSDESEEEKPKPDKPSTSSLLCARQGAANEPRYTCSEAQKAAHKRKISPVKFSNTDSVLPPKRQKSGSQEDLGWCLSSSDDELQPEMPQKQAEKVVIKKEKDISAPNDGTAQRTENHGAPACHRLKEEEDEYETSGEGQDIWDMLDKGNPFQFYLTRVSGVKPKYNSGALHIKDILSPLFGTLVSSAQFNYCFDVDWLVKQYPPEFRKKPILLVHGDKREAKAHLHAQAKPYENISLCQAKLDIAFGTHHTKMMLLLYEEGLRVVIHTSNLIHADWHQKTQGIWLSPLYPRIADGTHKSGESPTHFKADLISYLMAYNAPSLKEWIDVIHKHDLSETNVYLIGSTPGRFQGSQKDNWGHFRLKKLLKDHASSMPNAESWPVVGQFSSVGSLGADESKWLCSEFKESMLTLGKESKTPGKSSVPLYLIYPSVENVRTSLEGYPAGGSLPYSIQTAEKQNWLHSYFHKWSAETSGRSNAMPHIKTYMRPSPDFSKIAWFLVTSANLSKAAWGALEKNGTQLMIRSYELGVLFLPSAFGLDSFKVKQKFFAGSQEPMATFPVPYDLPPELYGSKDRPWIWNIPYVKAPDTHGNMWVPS
#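 Signal: AlphaScreen proximity between streptavidin donor and anti-FITC acceptor beads on intact substrate. Reaction: Tdp1 1 nM, substrate 15 nM final, 5 min RT after 15 min compound preincubation.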
# Active calls of the source: *; u = inconclusive; x = no result shown; [ ] = dose if it differs, or a comment. This is a sample that favours compounds with a hit; in the whole collection about 19% have one here. The call rests on the fitted dose curve; in most records, active means well fitted curve in the direction sought with a large enough effect; inconclusive means small, poorly fitted or top-dose-only effect, or another doubt; inactive means no such curve, though single readings can be large; an effect the other way counts as inactive or inconclusive. On the % scale 0 is the no-effect control and ±100 the full control effect; potency means the concentration at half of the fitted maximal effect.
SMILES,RORg inh,DT40 TDP1 no CPT,TDP1 cell CPT,Gal4-VP16 FLuc,TDP1 inh
CCOC(=O)c1cnc(-n2nc(C)cc2C)nc1Oc1ccc(C#N)cc1,0.9%,-27.1%,-10.5%,-9.9%,-0.6%
O=C(CC1(CC2=NS(=O)(=O)c3ccccc3N2)CCCC1)NCCc1ccccc1,-1.1%,u,14.6µM*,3.2%,x
CCC1(C(=O)c2ccc(Cl)cc2)C2c3ccccc3OC(=O)C21C(=O)Nc1ccccc1 (stereo not given),-2.9%,11.6%,-0.1%,u,0.0%
CCSc1nnc(CNC(=O)c2ccccc2F)n1-c1ccccc1OC,-21.6%,1.0%,13.0%,6.6%,-0.6%
Cc1cccc(C)c1OCCOC(=O)c1ccc(S(=O)(=O)N2CCCC2)cc1,x,u,2.7%,x,x
O=c1cc(N2CCC(Cc3ccccc3)CC2)[nH]c(=O)n1C1CCCCC1,19.3%,16.4µM*,u,1.4%,-2.1%
COc1ccc(NC(=O)CSc2nc3ccccc3nc2Cc2ccc(C)cc2)cc1Cl,x,u,13µM*,x,2.7%
CCNc1ccc(C(=O)OCC)cc1NC(=O)c1cccc(S(=O)(=O)N(C)c2ccccc2)c1,-1.5%,4.61µM*,16.4µM*,2.6%,-2.8%
COc1ccc(/C=N/NC(=O)C2c3ccccc3-c3ccccc32)cc1,-1.8%,20.6µM*,u,-8.5%,4.6%
COc1ccccc1-n1cnnc1SCC(=O)c1c[nH]c2ccccc12,42.7%[10 µM],-25.4%,-24.0%,-4.2%,2.3%
CCOC(=O)C1=C(C#N)C(C(=O)OCC)c2ncccc21 (stereo not given),x,u,-26.3%,x,x
O=c1c2ccc(Cl)cc2nc(-c2ccc([N+](=O)[O-])cc2)n1O,8.91µM*,8.2µM*,8.2µM*,17.8µM*,6.3%
COCCCn1c(C(=O)N2CCOCC2)cc2c(=O)n3cccc(C)c3nc21,x,-6.2%,1.3%,x,x
CCOc1ccc(C2C=C(c3ccc(C)cc3)Nc3ncnn32)cc1 (stereo not given),11.2µM*,x,x,-6.0%,8.3%
O=C(C1CCCC1)N1CCC(CC2CC(c3cccc(Br)c3)=NO2)(C(=O)NCC2CCCCC2)CC1 (stereo not given),u,u,16.4µM*,5.4%,x
CC(=O)N1CCSc2ccc(S(=O)(=O)NCCc3ccc(C)cc3)cc21,40.5%,20.6µM*,23.1µM*,u,2.2%
CCN(CC)S(=O)(=O)c1cc(C(=O)Oc2cccc(-c3cnc4ccccc4n3)c2)ccc1Br,18.8%,18.4µM*,u,-5.3%,4.5%
CCOc1ccc(C2C=C(c3cccc(OC)c3)Nc3nnnn32)cc1 (stereo not given),x,u,u,x,7.1%
O=C(Nc1ccn(CCCN2CCN(Cc3cccc4ccccc34)CC2)c(=O)n1)OCc1ccccc1,x,18.4µM*,16.4µM*,x,x
Cc1ccc(-n2cc(CN3CCC(CO)(Cc4cccc(C(F)(F)F)c4)CC3)cn2)cc1,17.8µM*,20.6µM*,9.2µM*,u,x
O=C(CN1C(=O)NC2(CCCCC2)C1=O)Nc1nc2c(F)cc(F)cc2s1,x,u,u,x,-8.4%
Cc1ccc(C)c(C(=O)COC(=O)C2CCN(c3ccc(C(F)(F)F)cn3)CC2)c1,x,u,-4.8%,x,-9.8%
COCCCN1C(=O)C(=O)/C(=C(/O)c2ccc(C)cc2)C1c1ccccc1 (stereo not given),-5.9%,-45.8%,-16.1%,-6.3%,4.8%
COc1ccc(-c2sc3cc4c(cc3c2-c2ccc3c(c2)OCCO3)OCO4)cc1,x,u,u,x,1.1%
COc1ccc2c(c1)c(C)cc[n+]2Cc1ccccc1,25.6%,1.64µM*,2.59µM*,-23.9%,x
SMILES,RORg inh,DT40 TDP1 no CPT,TDP1 cell CPT,Gal4-VP16 FLuc,TDP1 inh
CCOC(=O)c1cc(CC)sc1NC(=O)CN1CCN(C(=O)c2ccco2)CC1,u,-22.2%,u,-5.6%,7.5%
COCCCNc1cc(C)nc2ccccc12,-13.7%,8.8%,-3.9%,3.2%,-3.9%
CCOc1ccc(S(=O)(=O)Nc2cc3c(C(=O)OC)c(COC)oc3c3ccccc23)cc1,x,3.66µM*,5.17µM*,x,x
Cc1ccccc1N=Nc1ccc(N=Nc2c(O)ccc3ccccc23)c(C)c1,-17.9%[10 µM],-22.0%,-28.1%,-21.2%,12.8%
CC1=CN2C(=N)/C(=C/c3ccco3)C(=O)N=C2S1,u,-15.8%,-11.2%,15.8µM*,0.0%
COc1cccc(-c2c(-c3ccccc3OC)ncn2Cc2cccc(-c3ccccc3)c2)c1,x,11.6µM*,8.2µM*,x,x
CCc1nc2c(OCCOC)cccn2c1N(C)C(=O)Nc1ccccc1OC,x,-5.3%,-5.9%,x,x
COc1ccc(NC(=O)CC(c2ccccc2)c2ccco2)cc1 (stereo not given),u,16.4µM*,u,0.5%,-5.5%
